Hit rate of the full screen: of about 380,000 compounds, about 1,300 (0.34%) were called active. This is one part of a sample in which actives are shown more often than they occur. A number with no mark means an inactive call.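 The calls were made as follows: active = drop in luminescence signal, shown as inhibition above about 50% in the replicate tests (limit read from the data, passing the limit was not always enough); inconclusive = probably only some replicates passing the limit; inactive = the rest.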

This experiment concerns Drosophila bursicon receptor LGR2 (rickets). Put plainly: inhibitors of bursicon-induced LGR2 CRE-luciferase signal, primary screen, cell-based, HEK293, CRE-luciferase reporter, bursicon stimulation (AID 720647).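 Also: agonist challenge used bursicon conditioned medium at about half maximal strength.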 The settings on record: bursicon-stimulated, 4 h, at 9.99 µM, active compounds read high. Background: In a reporter assay the amount or activity of a reporter protein is the signal.
For orientation: inhibition means the drop in the measured response relative to a control, in per cent. Turning to `C[C@]12CCC3C(CC[C@H]4C[C@@H](O)CC[C@]34C)C1CC[C@@H]2O` (stereo not given in full), the inhibition is 4.33%.

As to `Clc1ccc([C@@H]2CC3CCC2N3)cn1` (stereo not given in full), the inhibition is 7.28%.

In the case of `O=S(=O)(c1ccccc1)N1CCC2CCNC2C1` (stereo not given), the inhibition is 8.51%.

On to `O=C(Cc1ccccn1)N1CCCCN2[C@H](C1)[C@H](c1ccc(-c3ccccc3F)cc1)[C@@H]2CO`, for which the inhibition was 20.2%.

Take `COc1ccc(C#Cc2ccc([C@H]3[C@H](CO)N4CCCCN(C(=O)Cc5ccccc5)C[C@@H]34)cc2)cc1`: the inhibition is 10.8%.

On to `CCOc1ccc(-c2cc(C)[n+](CCN(CC)CC)c(-c3ccc(OCC)cc3)c2)cc1`, for which the inhibition was 60.4% (active).

For the molecule `O=C(Cc1ccccc1)N1CCCCN2[C@H](CO)[C@H](c3ccc(C#Cc4ccccc4)cc3)[C@H]2C1`, the inhibition was 0.501%.

As to `COc1ccc2c(c1)[C@@]13CCCCC1[C@@H](C2)NCC3` (stereo not given in full), the inhibition was 15.4%.

`C[C@]12CC[C@H](O)C[C@H]1CC[C@@H]1C2CC[C@]2(C)[C@@H](C3=CC(=O)OC3)[C@@H](O)C[C@]12O` (stereo not given in full): the inhibition was 75.1% (active).

Take `CN1CCN(c2cc(N3CCNCC3)ccc2[N+](=O)[O-])CC1`: the inhibition is 1.9%.

`CCC(C)NC1(c2ccccc2)CCCCC1` (stereo not given): the inhibition was -0.048%.

Turning to `COC(=O)[C@H]1[C@H](CO)[C@H]2Cn3c(cccc3=O)[C@H]2N1CC1CC1`, the inhibition was 26.9%.

For the molecule `COc1cccc(-c2ccc([C@H]3[C@H]4CN(C(=O)Cc5ccncc5)CCCCN4[C@H]3CO)cc2)c1`, the inhibition is -6.52%.

For `CCN(CC)C(=O)[C@@H]1C=C2c3cccc4[nH]c(Br)c(c34)C[C@H]2N(C)C1`, the inhibition was 9.95%.

As for `COC1C(O)C(C)OC(OC2CCC3(C=O)C(CCC4C3CCC3(C)C(C5=CC(=O)OC5)CCC43O)C2)C1O` (stereo not given), the inhibition was 83.8% (active).

In the case of `C[C@]12CCC3C(CC[C@H]4C[C@@H](O)CC[C@]34C)C1C[C@@H](O)[C@H]2O` (stereo not given in full), the inhibition was 21.8%.

Turning to `Cc1cc(N2CCNC[C@@H]2C)ccc1N1CC[C@H](O)C1`, the inhibition was -14.4%.

With `O=C(Cc1ccncc1)N1CCCCN2[C@@H](CO)[C@H](c3ccc(C#CC4(O)CCCC4)cc3)[C@@H]2C1`, the inhibition is -0.939%.

Regarding `COC(=O)[C@@H]1[C@@H](CO)[C@@H]2Cn3c(ccc(-c4ccc(F)cc4)c3=O)[C@H]1N2C(C)=O`, the inhibition is -7.85%.

In the case of `C/C=C/c1ccc(C2[C@@H]3CN(Cc4cncnc4)C[C@H]2N3)cc1` (stereo not given in full), the inhibition is -8.19%.

Turning to `O=C(Cc1ccccn1)N1CCCCN2[C@@H](CO)[C@@H](c3ccc(C#Cc4ccccc4)cc3)[C@@H]2C1`, the inhibition was -13.4%.

Consider `CS(=O)(=O)N1CCC2CCNC2C1` (stereo not given), for which the inhibition was -1.04%.

For `CCC(C)(O)C(=O)OC1C(=O)OC2CC3C(C)=CC(=O)C(O)C3(C)C3C4(O)OCC23C1C(C)C4O` (stereo not given), the inhibition is 101% (active).

Turning to `COc1cccc(-c2nc3ccc(N4CCN(C)CC4)cc3[nH]2)c1`, the inhibition was 88.7% (active).

For the molecule `COC(=O)[C@@H]1[C@@H](CO)[C@@H]2Cn3c(ccc(-c4cccc(C(=O)N(C)C)c4)c3=O)[C@H]1N2C(=O)NC(C)C`, the inhibition was 31.6%.

These data come from PubChem BioAssay AID720647 (Broad Institute, 2013).
